Assay outcomes as filed in PubChem BioAssay.
rCAG RNA binder: binders of r(CAG) RNA repeats, primary screen, biochemical, fluorescence; AID 651821, 2012; r(CAG) RNA repeat, TO-PRO-1 dye displacement fluorescence; inhibition, % at 3 µM; 370,000 compounds, 1.3% hits;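 active means inhibition above the plate cutoff, the mean of all test compounds on that plate plus 3 SD, cut at about 35% in these data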;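 further: 0% = DMSO alone and 100% = 100 µM mitoxantrone as full dye displacement; higher means more dye released from RNA so lower well fluorescence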
AHR activator: AHR activators, primary screen, cell-based, luminescence, luciferase reporter, human | Aryl hydrocarbon receptor (Homo sapiens), P35869 | activation, % at 5 µM | AHR-responsive luciferase reporter cells | 320,000 compounds, 2.5% hits; in the data active means activation above about 47%;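 further: 0% = vehicle wells and 100% = reference agonist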
Target sequence (P35869 whole entry, looked up): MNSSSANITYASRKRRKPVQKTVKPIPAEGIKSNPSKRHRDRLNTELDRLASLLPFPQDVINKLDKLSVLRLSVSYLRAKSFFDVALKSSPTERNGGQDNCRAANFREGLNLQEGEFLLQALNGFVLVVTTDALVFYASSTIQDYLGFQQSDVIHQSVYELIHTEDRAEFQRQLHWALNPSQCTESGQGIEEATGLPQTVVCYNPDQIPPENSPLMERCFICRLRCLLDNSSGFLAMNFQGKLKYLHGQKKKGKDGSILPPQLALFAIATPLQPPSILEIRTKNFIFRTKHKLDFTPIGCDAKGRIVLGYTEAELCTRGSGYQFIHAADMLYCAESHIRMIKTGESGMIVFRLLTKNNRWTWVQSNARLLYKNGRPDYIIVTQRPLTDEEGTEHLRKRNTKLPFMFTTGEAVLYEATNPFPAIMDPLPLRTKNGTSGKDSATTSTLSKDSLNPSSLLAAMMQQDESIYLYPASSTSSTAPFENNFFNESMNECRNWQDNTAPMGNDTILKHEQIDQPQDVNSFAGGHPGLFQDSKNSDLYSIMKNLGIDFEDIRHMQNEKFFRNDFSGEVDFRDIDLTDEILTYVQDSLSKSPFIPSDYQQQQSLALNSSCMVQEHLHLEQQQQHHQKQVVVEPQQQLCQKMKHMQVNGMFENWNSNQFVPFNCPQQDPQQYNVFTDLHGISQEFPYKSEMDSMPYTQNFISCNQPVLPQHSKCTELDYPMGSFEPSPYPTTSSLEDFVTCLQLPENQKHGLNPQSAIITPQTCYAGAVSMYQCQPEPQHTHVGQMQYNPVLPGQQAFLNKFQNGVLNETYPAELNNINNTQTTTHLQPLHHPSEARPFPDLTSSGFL
proKLK7 act: proKLK7 zymogen activators, primary screen, biochemical, fluorescence intensity; purified proKLK7, EDANS-DABCYL substrate fluorescence; 100% is mature enzyme control, 0% vehicle; activation, % at 7 µM; 370,000 compounds, 0.9% hits; AID 652039, 2013;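 active means activation above the mean of all tested compounds plus 3 SD, computed per campaign excluding outliers beyond control limits, cut at about 13% in these data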
ADAM17 inh: ADAM17 inhibitors, primary screen, biochemical, QFRET. Disintegrin and metalloproteinase domain-containing protein 17 (Homo sapiens), P78536. recombinant ADAM17, EDANS/DABCYL FRET peptide cleavage. inhibition, % at 6.95 µM. 370,000 compounds, 0.83% hits;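 active means inhibition above the mean of compounds lying between control limits plus 3 SD, set per campaign, cut at about 8.5% in these data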;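 further: 0% = DMSO-only wells as the low control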
ADAM10 inh: human ADAM10 inhibitors, primary screen, biochemical, QFRET, HTS | Disintegrin and metalloproteinase domain-containing protein 10 (Homo sapiens), O14672 | recombinant ADAM10, EDANS/DABCYL FRET peptide cleavage, 3 h | inhibition, % at 7 µM | 370,000 compounds, 0.62% hits;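 active means inhibition above a per-campaign cutoff equal to the mean of compounds falling between control-based bounds plus 3 SD, cut at about 20% in these data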;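 further: 0% = DMSO wells while the 100% control is not disclosed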
GRIN3A LBD mod: binders of NR3A ligand-binding domain, primary screen, biophysical, differential scanning fluorimetry, uHTS; Glutamate receptor ionotropic, NMDA 3A (GRIN3A) ligand-binding domain; NR3A LBD differential scanning fluorimetry, Tm shift; 0% = protein alone, 100% = glycine-bound protein; Tm shift relative to glycine control, % at 25 µM; 340,000 compounds, 2.5% hits;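 active means melting temperature shift of at least 10% of the positive control shift, at one fixed dose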
AHR act confirm: AHR activators, confirmation, cell-based, luminescence, luciferase reporter, human. shares compounds with AHR activator. human cells, AHR-responsive luciferase reporter. activation, % at 9 µM. 2,300 compounds, 87% hits; in the data active means activation above about 49%;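 further: HepG2 hepatoma cells carrying a DRE-driven firefly luciferase reporter; 0% = vehicle wells and 100% = reference agonist wells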
PXR counter: human PXR activators, counter-screen for AHR activator project, cell-based, luciferase luminescence. cell-based PXR reporter. 2,300 compounds, 88% hits. activation, % at 11.6 µM. shares compounds with AHR activator; in the data active means activation above about 11%;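 further: human hepatoma DPX-2 cells expressing full-length human PXR; 0% = DMSO and 100% = reference agonist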
Numbers without * were called inactive. Only some compounds are listed: those with a hit (about 7% of all), similar ones and a draw of the others.

What do the screens show for `O=C(Nc1ccc(Cl)cc1)c1cccc(S(=O)(=O)Nc2ccccn2)c1`?
rCAG RNA binder: 14; AHR activator: 91*; proKLK7 act: 0; ADAM17 inh: -6; ADAM10 inh: -5; GRIN3A LBD mod: -9; AHR act confirm: 77*; PXR counter: 34*

Results for Cc1ccccc1NC1=C/C(=N\S(=O)(=O)c2ccc(C(=O)O)cc2)c2ccccc2C1=O ?
rCAG RNA binder: 32; AHR activator: 22; proKLK7 act: 1; ADAM17 inh: 0; ADAM10 inh: -6; GRIN3A LBD mod: -4

What do the screens show for `CC(C)NC(=O)Cn1c(SCC(=O)N2c3ccccc3CC2C)nc2ccccc21` (stereo not given)?
rCAG RNA binder: -4; AHR activator: 0; proKLK7 act: 0; ADAM17 inh: -3; ADAM10 inh: -6; GRIN3A LBD mod: 1

How did Cc1nn(-c2ccc(Cl)cc2)c2[nH]c(=O)c(CNCc3ccc4c(c3)OCO4)cc12 do in these assays?
rCAG RNA binder: 10; AHR activator: 88*; proKLK7 act: 0; ADAM17 inh: -2; ADAM10 inh: 0; GRIN3A LBD mod: 1; AHR act confirm: 83*; PXR counter: 36*

Results for O=C(Nc1ccc(OC(F)(F)F)cc1)c1ccc2nc[nH]c2c1 ?
rCAG RNA binder: -2; AHR activator: 96*; proKLK7 act: 0; ADAM17 inh: -1; ADAM10 inh: -2; GRIN3A LBD mod: 3; AHR act confirm: 137*; PXR counter: 12*

What do the screens show for `Clc1ccccc1N/N=C/c1ccc2c(c1)OCO2`?
rCAG RNA binder: 2; AHR activator: 80*; proKLK7 act: 0; ADAM17 inh: 2; ADAM10 inh: -8; GRIN3A LBD mod: -23; AHR act confirm: 66*; PXR counter: 35*

What do the screens show for `Cc1cc(-c2nc3ccccc3o2)c2ccccc2n1`?
rCAG RNA binder: 0; AHR activator: 105*; proKLK7 act: 2; ADAM17 inh: -52; ADAM10 inh: -216; GRIN3A LBD mod: 1; AHR act confirm: 135*; PXR counter: 11*

How did CC(COc1cc(F)cc(F)c1)CN1CCC(C(O)(c2ccccc2)c2ccccc2)CC1 (stereo not given) do in these assays?
rCAG RNA binder: 2; proKLK7 act: 0; ADAM17 inh: 5; ADAM10 inh: 3

Results for O=c1c2ccccc2nc(COc2ccccc2)n1/N=C/c1cc([N+](=O)[O-])ccc1O ?
rCAG RNA binder: 11; AHR activator: 7; proKLK7 act: 0; ADAM17 inh: 1; ADAM10 inh: -1; GRIN3A LBD mod: 22*

Results for CCN(CC)C(=O)c1sc2nc(-c3ccccn3)[nH]c(=O)c2c1C ?
rCAG RNA binder: -1; AHR activator: 83*; proKLK7 act: -24; ADAM17 inh: -120; ADAM10 inh: -378; GRIN3A LBD mod: 1; AHR act confirm: 41; PXR counter: 52*

How did Nc1ccccc1C(=O)NNc1c2ccccc2nc2ccccc12 do in these assays?
rCAG RNA binder: 12; AHR activator: 96*; proKLK7 act: 2; ADAM17 inh: -292; ADAM10 inh: inactive; GRIN3A LBD mod: -1; AHR act confirm: 105*; PXR counter: 64*

What do the screens show for `Cc1cc(=O)oc2cc(OC(C)C(=O)O)c(Cl)cc12` (stereo not given)?
rCAG RNA binder: 1; AHR activator: 1; proKLK7 act: 0; ADAM17 inh: -90; ADAM10 inh: -271; GRIN3A LBD mod: 1

How did O=C(NC(=S)Nc1ccc2cn[nH]c2c1)c1ccccc1 do in these assays?
rCAG RNA binder: 0; AHR activator: 84*; proKLK7 act: -1; ADAM17 inh: -2; ADAM10 inh: 2; GRIN3A LBD mod: -2; AHR act confirm: 81*; PXR counter: 75*

What do the screens show for `O=[N+]([O-])c1ccc(/C=N/Nc2nc(N3CCCCC3)nc(N3CCCCC3)n2)cc1`?
rCAG RNA binder: -3; AHR activator: 2; proKLK7 act: 0; ADAM17 inh: -1; ADAM10 inh: -3; GRIN3A LBD mod: 3

How did COc1ccccc1C(=O)Nc1ccnn1C1CCN(CCCC2CCCC2)CC1 do in these assays?
rCAG RNA binder: -8; AHR activator: 4; proKLK7 act: 0; ADAM17 inh: -1; ADAM10 inh: -4; GRIN3A LBD mod: -3

What do the screens show for `CCN(CC)c1ccc(/C=N/Nc2nc3ccccc3[nH]2)cc1`?
rCAG RNA binder: 8; proKLK7 act: -5; ADAM17 inh: -63; ADAM10 inh: -183; GRIN3A LBD mod: -4

Results for C=CCc1cccc(/C=N/NC(=O)CNc2ccccc2)c1O ?
rCAG RNA binder: 8; AHR activator: 90*; proKLK7 act: -19; ADAM17 inh: -2; ADAM10 inh: 1; GRIN3A LBD mod: 6; AHR act confirm: 69*; PXR counter: 47*

How did Cc1csc2ncc(C(=O)Nc3ccon3)c(=O)n12 do in these assays?
rCAG RNA binder: -2; AHR activator: 120*; proKLK7 act: 0; ADAM17 inh: -152; ADAM10 inh: -489; GRIN3A LBD mod: -4; AHR act confirm: 115*; PXR counter: 12*

How did c1ccc(-c2ccc(C3=Nn4c(nnc4-c4ccccn4)SC3)cc2)cc1 do in these assays?
rCAG RNA binder: 2; proKLK7 act: 0; ADAM17 inh: 1; ADAM10 inh: 0

What do the screens show for `CCOc1ccc(OCCCC(=O)NCCc2ccc(OC)cc2)cc1`?
rCAG RNA binder: -6; AHR activator: 2; proKLK7 act: 1; ADAM17 inh: 1; ADAM10 inh: -1; GRIN3A LBD mod: 34*

Results for O=C(Nc1ccccc1C(=O)Nc1ccccc1)c1ccccc1F ?
rCAG RNA binder: -4; AHR activator: 83*; proKLK7 act: 0; ADAM17 inh: -5; ADAM10 inh: -8; GRIN3A LBD mod: 0; AHR act confirm: 65*; PXR counter: 41*

What do the screens show for `COc1cccc(NC(=O)c2ccc3c(c2)N(C)CCS3)c1`?
rCAG RNA binder: 5; AHR activator: 20; proKLK7 act: 8; ADAM17 inh: -73; ADAM10 inh: -224; GRIN3A LBD mod: -1
